Measured potencies and affinities stand elsewhere.

The test system of one assay is Staphylococcus aureus. The settings on record: Concentration 32 ug.mL-1; ASSAY_TEST Inhibition of Bacterial Growth; detection method Absorption (OD600); MEDIA CAMHB; plate type 384well; NBS; CORNING #3640; time 18 hr.
Usually Inhibition stands for the drop in the measured response relative to a control, in per cent. With `CCOC(=O)c1c(C)[nH]c2ccc(OC)cc12`, the Inhibition is given as -4.64%.

Take `OCc1cc2ccccc2[nH]1`: the Inhibition was determined as 39.41%.

`CCOC(=O)C1=C(C)NC(N)=C(C#N)C1c1ccc(OC)cc1` (stereo not given): the Inhibition is on record as 20.75%.

As to `C#CCN(C)Cc1cc2cc(OCc3ccc(OC)c4ncccc34)ccc2n1C`, the Inhibition is reported as 3.95%.

With `CCOC(=O)c1c(C)nc(NCC2CCN(Cc3ccccc3)CC2)c(C#N)c1-c1ccccc1`, the Inhibition was determined as 24.62%.

With `N#Cc1cc2c(N)n[nH]c2nc1N`, the Inhibition is reported as 14.97%.

As to `COC(=O)C1CCN(Cc2ccccc2)CC1`, the Inhibition stood at 27.51%.

As to `N#CC1=C(N)Oc2ccc3ccccc3c2C1c1ccc(O)cc1` (stereo not given), the Inhibition was determined as 42.7%.

For the compound `CC(C)(C)OC(=O)Nc1ncccc1Br`, the Inhibition was found to be 38.27%.

As to `COc1ccc2c(c1)cc(CN)n2C`, the Inhibition is 13.26%.

`CC(=O)n1cc(/C=C2\N=C(c3ccccc3)OC2=O)c2ccccc21`: the Inhibition was determined as 15.78%.

As to `N#CC1=C(Cl)Oc2c(ccc3ccccc23)C1c1ccccc1` (stereo not given), the Inhibition worked out at 14.99%.

For `CN(C)c1cccc(C(=O)c2cccc(N(C)C)c2)c1`, the Inhibition amounted to 23.31%.

As for `Cc1[nH]nc2c1C(c1ccc(O)c(O)c1)C(C#N)=C(N)O2` (stereo not given), the Inhibition was determined as 9.09%.

As for `COc1ccc(CNNC(=O)c2cc3ccccc3[nH]2)cc1`, the Inhibition was determined as 2.37%.

With `COc1ccc2cc(C3C4=C(CC(C)(C)CC4=O)Oc4nc5c(c(N)c43)CCC5)c(Cl)nc2c1` (stereo not given), the Inhibition amounted to 18.17%.

Take `Cc1ccc2nc(Cl)c(/C=N/NCc3ccccc3)cc2c1`: the Inhibition is 26.2%.

As for `Br.C#CCNCc1ccccc1`, the Inhibition was found to be 25.93%.

On to `Cc1ccc2nc(Cl)c(/C=N/N)cc2c1`, for which the Inhibition amounted to 28.8%.

As to `COc1ccccc1C1C(C#N)=C(N)Oc2ccc3ccccc3c21` (stereo not given), the Inhibition is given as 38.4%.

For the compound `Cc1[nH]nc2c1C(c1cccc([N+](=O)[O-])c1)C(C#N)=C(N)O2` (stereo not given), the Inhibition turned out to be 7.57%.

Take `CCOC(=O)c1cc2ccccc2[nH]1`: the Inhibition is 8.39%.

As for `CN(C)c1nc(Cl)c(C#N)c(-c2ccccc2)c1C#N`, the Inhibition is recorded as -17.89%.

Consider `O=C1OC(c2ccccc2)=NC1=Cc1ccccc1Cl`, for which the Inhibition was 16.61%.

With `Cc1ccc(C2c3ccc4ccccc4c3Oc3nc4c(c(N)c32)CCCC4)cc1` (stereo not given), the Inhibition is reported as -4.73%.

As for `C=C=CCN(C)Cc1cc2ccccc2n1C.O=C(O)C(=O)O`, the Inhibition is 31.58%.

For `COc1cc(C2c3ccc4ccccc4c3Oc3nc4c(c(N)c32)CCCC4)ccc1O.Cl` (stereo not given), the Inhibition is given as -4.49%.

Take `O=Cc1c[nH]c2ccccc12` [3-FORMYLINDOLE]: the Inhibition is on record as 16.72%.

As to `N#Cc1c(N)nc(N)c(C#N)c1-c1ccccc1`, the Inhibition turned out to be 24.97%.

On to `N#CC1=C(N)Oc2ccc3ccccc3c2C1c1cccc([N+](=O)[O-])c1` (stereo not given), for which the Inhibition is 31.47%.

As to `CSC1=NC2(CC2c2ccccc2)C(=O)N1C` (stereo not given), the Inhibition is -3.53%.

For `N#C[C@]1(Br)C(=N)Oc2ccc3ccccc3c2[C@@H]1c1ccc([N+](=O)[O-])cc1`, the Inhibition was 26.21%.

For `N#Cc1c(-c2ccccc2)c2c(ccc3ccccc32)oc1=O`, the Inhibition came out at 27.54%.

On to `C#CCN(C)c1nc(NCCCC2CCN(Cc3ccccc3)CC2)c(C#N)cc1C#N`, for which the Inhibition worked out at 1.12%.

`COC1=C(C#N)CC(C)C(=O)N1` (stereo not given): the Inhibition was 16.96%.

On to `C=C1CN(Cc2ccccc2)c2c(C#N)c(-c3ccccc3)c(C#N)c(=N)n21`, for which the Inhibition was determined as 44.91%.

With `C#CCN(C)c1nc(OC)c(C#N)c(-c2ccccc2)c1C#N`, the Inhibition is on record as 44.46%.

Consider `N#Cc1ccc(Br)cc1N`, for which the Inhibition is reported as 4.6%.

`Cn1ccnc1C1c2ccc3cccnc3c2Oc2nc3c(c(N)c21)CCCCC3` (stereo not given): the Inhibition amounted to 21.02%.

As to `Cc1ccc(C2C(C#N)=C(N)Oc3c2ccc2ccccc32)cc1` (stereo not given), the Inhibition is listed as -4.2%.

The subject of another assay is Escherichia coli. As to conditions: Concentration 32 ug.mL-1; ASSAY_TEST Inhibition of Bacterial Growth; detection method Absorption (OD600); MEDIA CAMHB; plate type 384well; NBS; CORNING #3640; time 18 hr.
`CCOC(=O)c1c(C)[nH]c2ccc(OC)cc12`: the Inhibition was found to be 0.02%.

On to `OCc1cc2ccccc2[nH]1`, for which the Inhibition is recorded as -0.49%.

As to `CCOC(=O)C1=C(C)NC(N)=C(C#N)C1c1ccc(OC)cc1` (stereo not given), the Inhibition is given as -7.34%.

Turning to `C#CCN(C)Cc1cc2cc(OCc3ccc(OC)c4ncccc34)ccc2n1C`, the Inhibition is -18.67%.

`CCOC(=O)c1c(C)nc(NCC2CCN(Cc3ccccc3)CC2)c(C#N)c1-c1ccccc1`: the Inhibition is on record as -10.38%.

As for `N#Cc1cc2c(N)n[nH]c2nc1N`, the Inhibition came to 10.46%.

For `COC(=O)C1CCN(Cc2ccccc2)CC1`, the Inhibition is recorded as 11.49%.

As to `N#CC1=C(N)Oc2ccc3ccccc3c2C1c1ccc(O)cc1` (stereo not given), the Inhibition is listed as -6.77%.

With `CC(C)(C)OC(=O)Nc1ncccc1Br`, the Inhibition was -5.45%.

With `COc1ccc2c(c1)cc(CN)n2C`, the Inhibition worked out at 5.66%.

As to `CC(=O)n1cc(/C=C2\N=C(c3ccccc3)OC2=O)c2ccccc21`, the Inhibition was determined as 15.77%.

Consider `N#CC1=C(Cl)Oc2c(ccc3ccccc23)C1c1ccccc1` (stereo not given), for which the Inhibition is -36.62%.

As for `CN(C)c1cccc(C(=O)c2cccc(N(C)C)c2)c1`, the Inhibition came out at 7.89%.

Turning to `Cc1[nH]nc2c1C(c1ccc(O)c(O)c1)C(C#N)=C(N)O2` (stereo not given), the Inhibition is recorded as 8.02%.

`COc1ccc(CNNC(=O)c2cc3ccccc3[nH]2)cc1`: the Inhibition was -1.53%.

As to `COc1ccc2cc(C3C4=C(CC(C)(C)CC4=O)Oc4nc5c(c(N)c43)CCC5)c(Cl)nc2c1` (stereo not given), the Inhibition came out at 11.31%.

In the case of `Cc1ccc2nc(Cl)c(/C=N/NCc3ccccc3)cc2c1`, the Inhibition is given as 22.89%.

Turning to `Br.C#CCNCc1ccccc1`, the Inhibition is 20.8%.

Consider `Cc1ccc2nc(Cl)c(/C=N/N)cc2c1`, for which the Inhibition was found to be 25.39%.

`COc1ccccc1C1C(C#N)=C(N)Oc2ccc3ccccc3c21` (stereo not given): the Inhibition is listed as -7.08%.

On to `Cc1[nH]nc2c1C(c1cccc([N+](=O)[O-])c1)C(C#N)=C(N)O2` (stereo not given), for which the Inhibition is recorded as 4.04%.

`CCOC(=O)c1cc2ccccc2[nH]1`: the Inhibition came to 13.65%.

Turning to `CN(C)c1nc(Cl)c(C#N)c(-c2ccccc2)c1C#N`, the Inhibition is on record as -6.44%.

For the compound `O=C1OC(c2ccccc2)=NC1=Cc1ccccc1Cl`, the Inhibition was 12.84%.

Turning to `Cc1ccc(C2c3ccc4ccccc4c3Oc3nc4c(c(N)c32)CCCC4)cc1` (stereo not given), the Inhibition is on record as -12.25%.

With `C=C=CCN(C)Cc1cc2ccccc2n1C.O=C(O)C(=O)O`, the Inhibition is -19.52%.

Consider `COc1cc(C2c3ccc4ccccc4c3Oc3nc4c(c(N)c32)CCCC4)ccc1O.Cl` (stereo not given), for which the Inhibition is recorded as -1.18%.

Consider `O=Cc1c[nH]c2ccccc12` [3-FORMYLINDOLE], for which the Inhibition is 17.3%.

In the case of `N#Cc1c(N)nc(N)c(C#N)c1-c1ccccc1`, the Inhibition is reported as -10.66%.

For the compound `N#CC1=C(N)Oc2ccc3ccccc3c2C1c1cccc([N+](=O)[O-])c1` (stereo not given), the Inhibition was -6.29%.

As for `CSC1=NC2(CC2c2ccccc2)C(=O)N1C` (stereo not given), the Inhibition was -1.26%.

Take `N#C[C@]1(Br)C(=N)Oc2ccc3ccccc3c2[C@@H]1c1ccc([N+](=O)[O-])cc1`: the Inhibition was 11.8%.

As for `N#Cc1c(-c2ccccc2)c2c(ccc3ccccc32)oc1=O`, the Inhibition is reported as 15.75%.

For `C#CCN(C)c1nc(NCCCC2CCN(Cc3ccccc3)CC2)c(C#N)cc1C#N`, the Inhibition is reported as -10.35%.

For the compound `COC1=C(C#N)CC(C)C(=O)N1` (stereo not given), the Inhibition is listed as -13.94%.

Regarding `C=C1CN(Cc2ccccc2)c2c(C#N)c(-c3ccccc3)c(C#N)c(=N)n21`, the Inhibition is listed as -0.81%.

For `C#CCN(C)c1nc(OC)c(C#N)c(-c2ccccc2)c1C#N`, the Inhibition was -5.76%.

Regarding `N#Cc1ccc(Br)cc1N`, the Inhibition was determined as 16.76%.

`Cn1ccnc1C1c2ccc3cccnc3c2Oc2nc3c(c(N)c21)CCCCC3` (stereo not given): the Inhibition is recorded as -10.34%.

Consider `Cc1ccc(C2C(C#N)=C(N)Oc3c2ccc2ccccc32)cc1` (stereo not given), for which the Inhibition is on record as -2.25%.

Values taken from ChEMBL document CHEMBL4513135, “CO-ADD screening of IQOG CSIS (Spain) compounds”.
